Source: PubChem (National Center for Advancing Translational Sciences (NCATS))
TDP1 cell noCPT = qHTS for Inhibitors of human tyrosyl-DNA phosphodiesterase 1 (TDP1): qHTS in cells in absence of CPT; DT40 Tdp1-/- hTDP1 cells, no CPT, ATP luminescence, 48 h; Potency, µM (titrated, usually from 46.2 µM), most hits filed as inhibitors; 420,000 compounds, 15% hits; further: nearly all actives have a fitted effect of over 55% in size
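Growth kinetics read by CellTiter-Glo luminescence after ≥48 hr at 37 °C. Cells: DT40 Tdp1-/- stably carrying human TDP1, 400 per well, compound exposure in the absence of CPT (DMSO vehicle).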
IL1B secr inh = inhibitors of inflammasome signaling (IL-1 beta secretion); THP-1 LPS/ATP IL-1B secretion, AlphaLISA, 16 h; stronger effect = lower value; activity change, % at 57.5 µM; 360,000 compounds, 4.7% hits; in the data active means activity change below about -50%; inconclusive means mostly about -30% to -49%
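THP-1 cells pretreated 1 hr with compounds (up to 57.5 uM final), then stimulated with LPS (250 ng/mL final) plus ATP (1.25 mM final); secreted IL-1B measured by AlphaLISA after 16 hr, decreased signal indicating inhibition.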
ClpP mod = qHTS Assay for Activators of ClpP | ATP-dependent Clp protease proteolytic subunit (Bacillus subtilis (strain 168)), P80244 | purified B. subtilis ClpP, FRET peptide cleavage, 20 min | Potency, µM (series often up to 57.5 µM) | 340,000 compounds, 1.9% hits | AID 651965, 2013; active means well fitted falling curve with a large enough effect; inconclusive means small, poorly fitted or top-dose-only effect; inactive means no such curve, though single readings can be large or run the other way; further: the source files actives as falling curves though it sought activators and does not explain the sign; nearly all actives have a fitted effect of over 65% in size
Target sequence (P80244 whole entry, looked up): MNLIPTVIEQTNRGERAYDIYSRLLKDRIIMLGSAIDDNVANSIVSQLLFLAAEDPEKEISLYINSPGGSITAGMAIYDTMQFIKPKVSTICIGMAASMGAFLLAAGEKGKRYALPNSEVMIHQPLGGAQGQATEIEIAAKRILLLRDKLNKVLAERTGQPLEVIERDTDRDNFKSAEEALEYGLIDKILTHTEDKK
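ClpP 10 microg/mL final, pH 8 Tris/KCl buffer with BSA, glycerol, Tween-20; compound pinned in; FRET-FV substrate; RT 20 min; Ex320/Em430; ΔFRET vs ADEP 5.8 microM, DMSO, no enzyme.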
TDP1 cell CPT = growth inhibition of DT40 Tdp1-/-;hTDP1 cells with camptothecin (screen for TDP1 inhibitors) | Potency, µM (doses to about 46.2 µM), most hits filed as inhibitors | chicken DT40 Tdp1-/-;hTDP1 cells + 20 nM CPT, ATP luminescence, 48 h | 420,000 compounds, 12% hits | AID 686979; further: nearly all actives have a fitted effect of over 55% in size
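Chicken DT40 Tdp1-/- cells stably complemented with human TDP1 were seeded at 400 cells/well in medium containing 20 nM camptothecin, exposed to pin-transferred compounds, and grown at 37 °C for at least 48 hr. Viability was read as ATP luminescence.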
DRD3 agonist = D3 dopamine receptor (human) agonism. D3R DiscoveRx beta-arrestin cells, luminescence, 90 min. P35462. 410,000 compounds, 0.58% hits. AID 652048. max activation, %; in the data active means max activation above about 30%
Target sequence (P35462 whole entry, looked up): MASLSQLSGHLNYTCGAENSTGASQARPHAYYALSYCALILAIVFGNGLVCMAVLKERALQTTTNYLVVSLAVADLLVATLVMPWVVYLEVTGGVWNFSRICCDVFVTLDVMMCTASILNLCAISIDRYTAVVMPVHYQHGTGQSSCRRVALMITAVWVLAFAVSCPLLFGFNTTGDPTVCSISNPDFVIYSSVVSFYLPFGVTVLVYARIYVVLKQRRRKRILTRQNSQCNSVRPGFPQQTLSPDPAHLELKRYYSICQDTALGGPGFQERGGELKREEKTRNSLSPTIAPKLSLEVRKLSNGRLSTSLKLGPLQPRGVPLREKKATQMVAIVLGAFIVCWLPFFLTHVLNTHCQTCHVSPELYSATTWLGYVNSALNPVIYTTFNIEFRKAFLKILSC
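Cells at 1500/well, incubated overnight, then treated with pinned compounds (dopamine as control) for 90 min at 37 degrees C. DiscoveRx reagent added for 30 - 60 minutes at room temperature; luminescence read.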
D3 antag = antagonists of human D3 dopamine receptor | 360,000 compounds, 2.5% hits | P35462 | AID 652054 | D3R cells, DiscoveRx beta-arrestin luminescence, antagonist mode; stronger effect = lower value | max response, negative = inhibition, %; in the data active means max response below about -50%; inconclusive means no clear call, values can overlap the other calls
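Cells plated overnight at 1500 cells/well, then exposed to library compounds with dopamine controls for 90 minutes at 37 degrees C. DiscoveRx reagent added for 30–60 minutes at room temperature; luminescence read, quantitative HTS format.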
Large screens that a line does not name were inactive. Compounds with a hit are over-represented: about 21% of the library has one in this group of screens. Unless noted, the call rests on the fitted dose curve; in most records, active means well fitted inhibition curve with a large enough effect; inconclusive means small, poorly fitted or top-dose-only effect; inactive means flat fitted curve, though single readings scatter.

Cc1cnc(NC(=O)Cc2ccc(S(=O)(=O)N3CCOCC3)s2)s1	TDP1 cell noCPT inconclusive
COC(=O)c1ccc(Cn2c(C)c(C(=O)NCc3ccc(Cl)c(Cl)c3)sc2=O)o1	TDP1 cell noCPT 21µM, TDP1 cell CPT inconclusive
CC(C)C[C@H]1CN([C@@H](CC(C)C)CN2CCC[C@H]2CN2C(=O)C(=O)NC[C@@H]2Cc2ccc(O)cc2)C(=O)C(=O)N1CC1CCCCCC1	TDP1 cell noCPT inconclusive, IL1B secr inh -52.4, TDP1 cell CPT inconclusive
CCC(C(=O)NCc1ccc(F)cc1)N(Cc1cccs1)C(=O)c1snc(C(N)=O)c1N (stereo unspecified)	none (no result: ClpP mod)
N#Cc1c(N)n(CCCN2CCOCC2)c2nc3ccccc3nc12	IL1B secr inh inconclusive, ClpP mod 4.5µM, D3 antag inconclusive
CCOc1ccc(N2CC(NC(=O)C3CCCC3)CC2=O)cc1 (stereo unspecified)	none (no result: IL1B secr inh, D3 antag)
Cc1nc(SCC(=O)NCCc2ccccc2)nc(C)c1C	TDP1 cell noCPT inconclusive, ClpP mod 16µM
CC1CCCCN1CC(O)COc1ccc(OCC(O)CN2CCCCC2C)cc1 (stereo unspecified)	none
CCc1ccc(NC(=O)CS(=O)CC(=O)Nc2ccc(N3CCOCC3)cc2)cc1 (stereo unspecified)	TDP1 cell noCPT inconclusive (no result: ClpP mod)
COc1ccc(CCN2C(=S)NC3CC2(C)Oc2ccc([N+](=O)[O-])cc23)cc1OC (stereo unspecified)	TDP1 cell noCPT 15µM, TDP1 cell CPT 10µM
Cc1[nH]c2ccc(F)cc2c1CCN(Cc1cccnc1)C(=S)Nc1cccc(F)c1	TDP1 cell CPT inconclusive (no result: ClpP mod)
COc1ccc(N2CCC(CNC(=S)Nc3cc(C)cc(C)c3)C2)cc1 (stereo unspecified)	TDP1 cell noCPT 15µM, IL1B secr inh -91, TDP1 cell CPT inconclusive (no result: ClpP mod)
CCOc1ccc(N(C)S(=O)(=O)c2c(C(=O)N3CCC(C)CC3)c(C)n(C)c2C)cc1	TDP1 cell noCPT inconclusive, TDP1 cell CPT inconclusive (no result: IL1B secr inh, D3 antag)
Cc1cc(C)cc(NC(=O)CN2C(=O)c3ccccc3Sc3ccc(C(=O)N4CCCC4)cc32)c1	TDP1 cell noCPT inconclusive, TDP1 cell CPT inconclusive (no result: IL1B secr inh, D3 antag)
C=CCC[C@@H](Cc1ccc(F)cc1)C(=O)OC[C@@H](Cc1c[nH]c2ccccc12)NC(=O)[C@H](CC=C)CC(=O)N(CCO)Cc1ccccc1	TDP1 cell noCPT inconclusive, IL1B secr inh inconclusive, TDP1 cell CPT 20.6µM
C/C(CC(=O)Nc1cccc(Cl)c1Cl)=N\NC(=O)c1ccccc1C	none (no result: ClpP mod)
CCn1c(=S)sc2c(=O)n(CC(=O)NC(C)CCc3ccccc3)c(C)nc21 (stereo unspecified)	TDP1 cell noCPT 29.1µM, TDP1 cell CPT inconclusive
O=C(CC[C@H]1O[C@@H](n2cnc3c(NC(=O)c4ccccc4)ncnc32)[C@H](O)[C@@H]1O)NCc1cccc2ccccc12	none
CC(=NNC(=S)N1CC2CCC(CC2)C1)c1cccc(C)n1	TDP1 cell noCPT 0.021µM, IL1B secr inh -110, TDP1 cell CPT 0.01µM, D3 antag -73
Cc1c(C=O)c2ccccn2c1C(=O)c1cccs1	TDP1 cell noCPT inconclusive, TDP1 cell CPT inconclusive
Cn1c(=O)[nH]c(=O)c2c1nc(CN1CCN(c3cccc(Cl)c3)CC1)n2CCc1ccccc1	TDP1 cell noCPT inconclusive, TDP1 cell CPT inconclusive
Cc1cc(C)c(S(=O)(=O)n2cnc(C)c2)c(C)c1	none (no result: IL1B secr inh, D3 antag)
O=C(Cc1ccccc1Cl)Nc1nc2ccccc2[nH]1	TDP1 cell noCPT inconclusive (no result: ClpP mod)
O=C(NC12CC3CC(CC(C3)C1)C2)N1CCN(c2nc(-c3ccccc3)cs2)CC1	TDP1 cell noCPT 18µM, IL1B secr inh inconclusive, TDP1 cell CPT inconclusive
O=C1/C(=C/c2ccco2)N=C(N2CCCCC2)N1c1ccccc1	TDP1 cell noCPT 18.4µM, TDP1 cell CPT 20.6µM
CCOc1ccc(NC(=O)CC2C(=O)N(c3cccc(OC)c3)C(=O)N2CCOC)cc1 (stereo unspecified)	none
CCCc1nc2c3ccccc3ccn2c1Cc1ccc(OC)cc1C	TDP1 cell noCPT inconclusive, TDP1 cell CPT 18µM
CSc1ccc(CCNC(=O)CCc2c(C)nc3c(-c4ccccc4)c(C)nn3c2C)cc1	TDP1 cell noCPT 21µM, TDP1 cell CPT inconclusive (no result: IL1B secr inh, D3 antag)
COc1ccc2c(C)c(CCC(=O)NCc3ccccc3Cl)c(=O)oc2c1C	TDP1 cell noCPT inconclusive (no result: IL1B secr inh, D3 antag)
C=CCc1cccc(/C=N/NC(=O)C(C)Nc2ccc(C)cc2)c1O (stereo unspecified)	TDP1 cell noCPT 8.2µM, TDP1 cell CPT 16µM
O/N=C/c1ccc(-c2cc(Cl)ccc2Cl)o1	none
OC[C@@H]1CN(Cc2ccc3c(c2)OCO3)C[C@H](n2cnc3c(NC4CCCC4)ncnc32)O1	TDP1 cell noCPT inconclusive, IL1B secr inh -72, TDP1 cell CPT inconclusive
CCOc1ccc(C(=O)CCC(=O)NNC(=O)CCN2CCN(c3ccccc3)CC2)cc1	D3 antag -63
C[C@]1(C(=O)NCc2cc(F)cc(C(F)(F)F)c2)C=C[C@@H](Cc2ccccc2)N1C(=O)c1ccccc1	TDP1 cell noCPT inconclusive, TDP1 cell CPT 16.4µM
COc1ccc2[nH]c(C(=O)NCCc3ccccc3)cc2c1	none
COc1ccc(-c2csc(N(CCCN(C)C)C(=O)c3ccccc3C)n2)cc1	TDP1 cell noCPT 4.61µM, IL1B secr inh -76.0, TDP1 cell CPT 3.66µM (no result: ClpP mod)
CCOCCCN1CN(Cc2ccco2)CNC1=S	none
COc1ccc(-n2ncc3c(NC(C)C)ncnc32)cc1	TDP1 cell noCPT inconclusive
CC(=O)Nc1cccc(C(=O)N2CCC(n3nccc3NC(=O)CC(C)C)CC2)c1	none
